Compound activity from PubChem.
Rows were chosen to be rich in hits. Some 3.1% of all compounds tested hit in one or more screens of this group.
TSHR antagonist – antagonists of human thyroid stimulating hormone receptor; AID 504810; TSHR-expressing cells, TSH-stimulated cAMP HTRF, 2 h; stronger effect = lower value; activity change, negative = inhibition, % at 11.5 µM; P16473; hit rate 0.2% among 330,000;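 active means activity change below a set negative limit, meaning inhibition stronger than a set level, cut at about -70% in these data; inconclusive means activity change between two set negative limits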; further: on the % scale 0 is the no-effect control and ±100 the full control effect
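Freshly harvested TSHR cells receive pin-tooled compound, then EC80 TSH at 4nM final. After 2 hours at 37 deg C, antibody in lysis buffer and cAMP-d2 are added; 30 minutes at ambient temperature precede the HTRF read.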
PLK1 PBD block – PLK1 (human) polo-box domain binding inhibition; Plk1 PBD binding of FITC phosphopeptide, fluorescence polarization; hit rate 2.8% among 360,000; Potency, µM, for the others: max response, negative = inhibition, actives largely listed as inhibitors; further: potency means the concentration at half of the fitted maximal effect; series mostly up to about 57 µM; on the % scale 0 is the no-effect control and ±100 the full control effect; nearly all actives have a fitted effect of over 65% in size
TSG101-PTAP inh – blocks PTAP/TSG101 interaction to inhibit HIV-1 budding | Q99816 | Fluorescence polarization, FITC-PTAP peptide / Tsg101 binding | Potency, µM (titrated, usually from 115 µM), inactives show at the highest dose activity change, negative = inhibition, most hits filed as inhibitors | 340,000 tested, under 10 active; active means well fitted inhibition curve with a large enough effect in the main read-out, with a control signal flat, not every such curve was filed as active; inconclusive means small, poorly fitted or top-dose-only effect, or effect the other way, or a change in a side signal; inactive means no such curve, though single readings can be large or run the other way; further: potency means the concentration at half of the fitted maximal effect; % of control where 0% means no effect
Target sequence (Q99816 whole entry, looked up): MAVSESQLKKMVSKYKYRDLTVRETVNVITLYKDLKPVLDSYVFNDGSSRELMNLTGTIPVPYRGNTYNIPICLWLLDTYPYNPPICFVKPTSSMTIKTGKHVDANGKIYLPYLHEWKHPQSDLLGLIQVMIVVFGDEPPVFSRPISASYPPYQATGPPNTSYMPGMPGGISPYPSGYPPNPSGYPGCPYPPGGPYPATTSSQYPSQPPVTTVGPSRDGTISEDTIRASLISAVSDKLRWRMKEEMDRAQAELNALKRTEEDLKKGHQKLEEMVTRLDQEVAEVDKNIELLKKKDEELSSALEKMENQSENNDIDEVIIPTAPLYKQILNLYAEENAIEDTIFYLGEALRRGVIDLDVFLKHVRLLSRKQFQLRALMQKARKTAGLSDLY
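FP read-out: FITC-PTAP peptide, 50 nM final, binding Tsg101 binding domain, 10 uM final; 20 min, r.t.; 10 mM HEPES pH 7.5, 0.15 M NaCl, 0.01% Tween 20, 3 mM EDTA, 0.1 mM TCEP.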
uPA surface inh – inhibitors of cell surface uPA generation; cell surface uPA generation assay, qHTS; Potency, µM (doses to about 38.3 µM), inactives show at the highest dose activity change, negative = inhibition, hits mostly inhibitors; hit rate 0.31% among 330,000; AID 540303; active means well fitted inhibition curve with a large enough effect; inconclusive means small, poorly fitted or top-dose-only effect; inactive means no such curve, though single readings can be large or run the other way; tested in mouse RAW 264.7 cells; further: potency means the concentration at half of the fitted maximal effect; on the % scale 0 is the no-effect control and ±100 the full control effect; nearly all actives have a fitted effect of over 55% in size
VDR inh – inhibitors of human vitamin D receptor | VDR-SRC2-3 peptide fluorescence polarization, 2 h | Potency, µM, without a hit: max response, negative = inhibition, hits mostly inhibitors | hit rate 0.93% among 400,000; further: potency means the concentration at half of the fitted maximal effect; on the % scale 0 is the no-effect control and ±100 the full control effect
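VDR–SRC2-3 interaction, FP format. Cmpds 23 nl via pintool, brief spin, 2 h ambient incubation.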
* hit, by the source's call. Unless noted, the call rests on the fitted dose curve; in most records, active means well fitted curve in the direction sought with a large enough effect; inconclusive means small, poorly fitted or top-dose-only effect, or another doubt; inactive means no such curve, though single readings can be large; an effect the other way counts as inactive or inconclusive.

Screening Cc1cc2c(s1)c1c(C)nn(Cc3ccccc3F)c(=O)c1n2C returned TSHR antagonist 6.8.
Screening CCN(CC)c1ccc(/C=C2\C(=O)N(c3nnc(C)c(=O)[nH]3)N=C2C)cc1 returned TSHR antagonist -4.9, PLK1 PBD block inconclusive, TSG101-PTAP inh -4.0%, uPA surface inh -7.1% and VDR inh 15.8µM*.
`O=C(O)c1ccccc1Nc1cc(Cl)c2nonc2c1[N+](=O)[O-]` gave TSHR antagonist -11.8, PLK1 PBD block 7.52µM*, TSG101-PTAP inh -6.3%, uPA surface inh 5.7% and VDR inh 35.5µM*.
Screening O=C(O)c1ccc(-n2cccc2/C=C2/NC(=O)N(c3ccccc3)C2=O)cc1 returned TSHR antagonist -6.4, PLK1 PBD block 18.9µM*, TSG101-PTAP inh -7.1%, uPA surface inh 3.3% and VDR inh -14.4%.
`COCC(=O)Nc1cc(Cl)ccc1C` gave TSHR antagonist 3.2, PLK1 PBD block -5.3%, TSG101-PTAP inh 0.5%, uPA surface inh 2.7% and VDR inh -11.3%.
For Cc1cc(Cl)ccc1OCC(=O)N1CCC(c2nc3ccccc3s2)CC1 the results were VDR inh 12.4%.
For Cc1ccc(-c2cc(C(=O)Nc3ccc(S(=O)(=O)Nc4nccs4)cc3)c3ccccc3n2)c(C)c1 the results were TSHR antagonist -5.5, PLK1 PBD block 5.32µM*, TSG101-PTAP inh 0.6%, uPA surface inh 0.3% and VDR inh -23.0%.
Screening CC(C(=O)Nc1ccccc1-c1ccccc1)N(C)Cc1nc2ccccc2c(=O)[nH]1 (stereo not drawn) returned TSHR antagonist -3.9, PLK1 PBD block 6.7µM*, TSG101-PTAP inh 0.8%, uPA surface inh -6.2% and VDR inh inconclusive.
CC(=O)Nc1sc2c(c1-c1nc3ccccc3s1)CN(C(C)C)CC2 was read as TSHR antagonist 2.4, TSG101-PTAP inh -4.9%, uPA surface inh 2µM* and VDR inh 6.8%.
`Cc1ccc(C(=O)NNC(=O)c2ccncc2)cc1C` gave TSHR antagonist 11.6, PLK1 PBD block 3.1%, TSG101-PTAP inh 0.3%, uPA surface inh -10.3% and VDR inh 10.3%.
`O=C(CSc1nnc(NC(=O)c2ccccc2F)s1)NCC1CCCO1` (stereo not drawn) gave TSHR antagonist -8.9, PLK1 PBD block inconclusive, TSG101-PTAP inh -0.6%, uPA surface inh 6.31µM* and VDR inh -14.4%.
Screening COc1cc(OC)c(NS(=O)(=O)c2ccc3c(c2)NC(=O)CO3)cc1Cl returned TSHR antagonist -10.1, PLK1 PBD block 6.7µM*, TSG101-PTAP inh -2.4%, uPA surface inh inconclusive and VDR inh inconclusive.
For COc1ccccc1Nc1ccc([N+](=O)[O-])cc1N the results were TSHR antagonist 0.1, PLK1 PBD block 26.7µM*, TSG101-PTAP inh -5.1%, uPA surface inh -16.9% and VDR inh -12.1%.
`Cc1cccc(-n2cnc3cc(C(=O)NC4CCCCCC4)ccc32)c1` gave VDR inh 19.2%.
`O=C(Nc1ccc2c(c1)OCCO2)c1ccccn1` gave TSHR antagonist -6.2, PLK1 PBD block 0.3%, TSG101-PTAP inh -6.5%, uPA surface inh 3.55µM* and VDR inh -11.2%.
Cc1ccc2c(=O)c3cccc(CC(=O)O)c3oc2c1C was read as VDR inh 4.2%.
For C=C[C@@H](c1ccccc1)[C@](C)(O)C(=O)O the results were PLK1 PBD block -0.6%.
Screening CN(C)c1ccc(-c2cncnc2Nc2ccc(F)cc2)cc1 returned VDR inh 44.7µM*.
For c1ccc(Cn2c(SCc3nc4ccccc4s3)nnc2-c2ccco2)cc1 the results were TSHR antagonist -14.5, PLK1 PBD block 21.2µM*, TSG101-PTAP inh -4.8%, uPA surface inh 6.1% and VDR inh -23.7%.
Screening Cc1ccc(NC(=O)CCC(=O)NNS(=O)(=O)c2ccc(Cl)cc2)cc1C returned TSHR antagonist 0.6, PLK1 PBD block -6.5%, TSG101-PTAP inh 0.8%, uPA surface inh -0.2% and VDR inh -8.4%.
CCCOc1ccccc1C(=O)N1CCCCC1CCN1CCOCC1 (stereo not drawn) was read as VDR inh 8.5%.
`COCCCN=C1NN=C(c2cc(C)n(-c3ccccc3F)c2C)CS1` gave TSHR antagonist 14.7, PLK1 PBD block inconclusive, TSG101-PTAP inh -10.1%, uPA surface inh 6.31µM* and VDR inh -3.9%.
Cc1ccc(Nc2nc(NCc3ccco3)nc3nccnc23)cc1C was read as VDR inh -5.1%.
Screening N#Cc1c(C#N)c(SSc2c(C#N)c(C#N)c(N)n2-c2ccccc2)n(-c2ccccc2)c1N returned PLK1 PBD block 2.67µM*, TSG101-PTAP inh 3.2%, uPA surface inh 7.1% and VDR inh inconclusive.
COc1ccc(Nc2cc(C)nc(N3CCN(C(=O)c4ccc5c(c4)OCO5)CC3)n2)cc1 was read as TSHR antagonist -5.0, PLK1 PBD block -1.6%, TSG101-PTAP inh -5.6%, uPA surface inh -2.6% and VDR inh -12.2%.
Screening COC(=O)C(NNc1ccccc1C)(NC(=O)c1ccc(F)cc1)C(F)(F)F (stereo not drawn) returned TSHR antagonist -10.8, PLK1 PBD block 26.7µM*, TSG101-PTAP inh -6.4%, uPA surface inh -4.6% and VDR inh -29.1%.
Screening CCN1CCN(CC(O)COCCOc2ccc(Br)cc2)CC1 (stereo not drawn) returned TSHR antagonist 8.4, PLK1 PBD block 4.4%, TSG101-PTAP inh 0.8%, uPA surface inh 5.0% and VDR inh -23.5%.
Screening CC1(S(=O)(=O)O)CC(=O)c2ccccc2C1=O (stereo not drawn) returned TSHR antagonist 8.5, PLK1 PBD block 0.0%, TSG101-PTAP inh -3.4%, uPA surface inh 7.94µM* and VDR inh -18.1%.
Screening CCCCNC(=O)c1nc(-c2cc3ccccc3[nH]2)oc1-c1cccc(C(F)(F)F)c1 returned PLK1 PBD block 0.2%.
Screening O=[N+]([O-])c1ccc2[nH]c(=S)sc2c1 returned PLK1 PBD block 0.0%, TSG101-PTAP inh -0.1%, uPA surface inh -2.8% and VDR inh inconclusive.
For COc1ccc(CNC(=O)c2cnc3sc(N4CCC(C)CC4)nn3c2=O)c(OC)c1 the results were VDR inh 4.6%.
For Nc1[nH]c(=O)[nH]c(=O)c1N=Cc1ccccc1 the results were PLK1 PBD block inconclusive, TSG101-PTAP inh -24.2%, uPA surface inh -4.7% and VDR inh 70.8µM*.
`COc1cccc(N2CCN(c3ccc4nnc(CCC(=O)N5CCC(C)CC5)n4n3)CC2)c1` gave TSHR antagonist -17.7, PLK1 PBD block 23.8µM*, TSG101-PTAP inh -3.2%, uPA surface inh -3.2% and VDR inh -27.6%.
Screening COc1ccc(CCNC(=O)C2CCN(S(=O)(=O)c3cccc4cccnc34)CC2)cc1OC returned TSHR antagonist 8.3, PLK1 PBD block 26.7µM*, TSG101-PTAP inh -2.8%, uPA surface inh 3.3% and VDR inh -9.1%.
For CCNC(=O)c1c(O)c2c([nH]c1=O)CCCC2 the results were TSHR antagonist -4.2, PLK1 PBD block 26.7µM*, TSG101-PTAP inh -3.5%, uPA surface inh 4.6% and VDR inh inconclusive.
